Test results from PubChem BioAssay AID1159580 (chemical genetic matrix, 2015).
Where “and” joins values, the source holds several entries; their conditions need not be identical. Equal values may be shown once. Hit rate of the full screen: of about 5,500 compounds, about 2,000 (36%) were called active. Another 18% or so got no clear call; they are omitted. Rule as the data show it: active = normalized growth mostly below about 0.91 (no sharp cut-off); inconclusive = no clear call, values can overlap the other calls; inactive = mostly above about 0.92. Some of the results follow.

Assay: chemical genetic growth profiling, strain panel (AID 1159580);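 also: tested at 20 µM; growth read once vehicle control cultures reached saturation at 30 °C; 1 = growth at the plate median or of vehicle wells; lower values mean less growth of the strain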
Details: S. cerevisiae deletion strains, growth OD

Measured: normalized growth

COc1cccc2c1cc([N+](=O)[O-])c1c(C(=O)O)cc3c(c12)OCO3
inactive: locus YAL021C, strain ccr4, active compounds read low 1.01 | locus YAL026C, strain drs2, active compounds read low 1.02 | locus YAL030W, strain snc1, active compounds read low 1.02 | locus YBL061C, strain skt5, active compounds read low 1.02 | locus YBR009C, strain hhf1, active compounds read low 1.03 | locus YBR021W, strain FUR4, active compounds read low 0.991 | locus YBR023C, strain chs3, active compounds read low 1.02 | locus YBR171W, strain sec66, active compounds read low 1.05 | locus YBR229C, strain ROT2, active compounds read low 1.01 | locus YBR231C, strain swc5, active compounds read low 1.03 | locus YBR279W, strain paf1, active compounds read low 1.02 | locus YCL011C, strain gbp2, active compounds read low 1.03 | locus YCL016C, strain dcc1, active compounds read low 1.02 | locus YCL029C, strain bik1, active compounds read low 1.02 | locus YCL061C, strain MRC1, active compounds read low 1.02 | locus YCL069W, strain vba3, active compounds read low 1.02 | locus YCR088W, strain abp1, active compounds read low 1.02 | locus YDL005C, strain med2, active compounds read low 1.04 | locus YDL035C, strain GPR1, active compounds read low 1.01 | locus YDL040C, strain nat1, active compounds read low 1 | locus YDL074C, strain BRE1, active compounds read low 1.04 | locus YDL101C, strain DUN1, active compounds read low 1.03 | locus YDL134C, strain PPH21, active compounds read low 1.01 | locus YDL185W, strain tfp1, active compounds read low 1 | locus YDL192W, strain arf1, active compounds read low 1.04 | locus YDR001C, strain nth1, active compounds read low 1.02 | locus YDR069C, strain doa4, active compounds read low 1.02 | locus YDR101C, strain arx1, active compounds read low 1.03 | locus YDR137W, strain rgp1, active compounds read low 1.03 | locus YDR150W, strain NUM1, active compounds read low 1.02 | locus YDR159W, strain sac3, active compounds read low 1.04 | locus YDR162C, strain NBP2, active compounds read low 1.03 | locus YDR195W, strain ref2 1 | locus YDR297W, strain sur2, active compounds read low 1.03 | locus YDR318W, strain mcm21, active compounds read low 1.02 | locus YDR334W, strain swr1, active compounds read low 1.02 | locus YDR335W, strain msn5, active compounds read low 1.02 | locus YDR388W, active compounds read low 1.02 | locus YDR392W, strain spt3, active compounds read low 0.971 | locus YDR502C, strain sam2, active compounds read low 1.01 | locus YEL003W, strain gim4, active compounds read low 1.03 | locus YEL037C, strain rad23, active compounds read low 1.02 | locus YEL061C, strain CIN8 (second series), active compounds read low 1.02 | locus YEL061C, strain CIN8, active compounds read low 1.01 | locus YER015W, strain faa2, active compounds read low 1.02 | locus YER016W, strain bim1, active compounds read low 1.02 | locus YER110C, active compounds read low 1.01 | locus YER111C, strain swi4, active compounds read low 1.03 | locus YER155C, strain BEM2 (second series), active compounds read low 1.03 | locus YER155C, strain BEM2, active compounds read low 1.01 | locus YER167W, strain BCK2, active compounds read low 0.999 | locus YFR010W, strain ubp6, active compounds read low 1.02 | locus YGL078C, strain dbp3, active compounds read low 0.997 | locus YGL086W, strain mad1, active compounds read low 1.03 | locus YGL167C, strain pmr1, active compounds read low 1.04 | locus YGL173C, strain kem1, active compounds read low 1.04 | locus YGL227W, strain vid30, active compounds read low 1.02 | locus YGL240W, strain doc1, active compounds read low 1.03 | locus YGL248W, strain PDE1, active compounds read low 1.01 | locus YGL253W, strain hxk2, active compounds read low 1.01 | locus YGR135W, strain pre9, active compounds read low 0.994 | locus YGR229C, strain SMI1, active compounds read low 1.02 | locus YGR252W, strain gcn5, active compounds read low 0.906 | locus YHR013C, strain ard1, active compounds read low 1.02 | locus YHR027C, strain rpn1, active compounds read low 1.02 | locus YHR030C, strain SLT2, active compounds read low 1.01 and 0.92 | locus YHR079C, strain IRE1 (second series), active compounds read low 1.01 | locus YHR079C, strain IRE1, active compounds read low 0.914 | locus YHR094C, strain hxt1, active compounds read low 1.02 | locus YHR129C, strain ARP1, active compounds read low 1.01 | locus YHR142W, strain chs7, active compounds read low 1.01 | locus YHR200W, strain rpn10, active compounds read low 1.02 | locus YIL066C, strain RNR3, active compounds read low 1.02 | locus YIL073C, strain SPO22, active compounds read low 1.03 | locus YIL125W, strain kgd1, active compounds read low 0.995 | locus YIR030C, strain dcg1, active compounds read low 1.02 | locus YJL092W, strain hpr5, active compounds read low 1.02 | locus YJL095W, strain BCK1 (second series), active compounds read low 1.01 | locus YJL095W, strain BCK1, active compounds read low 1.04 and 0.987 | locus YJL115W, strain asf1, active compounds read low 1.02 | locus YJL129C, strain trk1, active compounds read low 1.03 | locus YJL134W, strain LCB3, active compounds read low 1.02 | locus YJL154C, strain vps35, active compounds read low 1.02 | locus YJL164C, strain tpk1, active compounds read low 0.991 | locus YJL166W, strain qcr8, active compounds read low 1.02 | locus YJL168C, strain set2, active compounds read low 1.01 | locus YJL187C, strain SWE1 (second series), active compounds read low 1.03 | locus YJL187C, strain SWE1, active compounds read low 1.02 | locus YJR043C, strain POL32, active compounds read low 1.01
